Source: PubChem BioAssay
KB-3-1 cytotox: KB-3-1 parental cell cytotoxicity | KB-3-1 viability, CellTiter-Glo ATP luminescence, 72 h | Potency, µM (top dose mostly 46.1 µM), actives largely listed as cytotoxic | hit rate 1.4% among 400,000 | AID 1347075; also: nearly all actives have a fitted effect of over 60% in size
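72 h, 37 °C compound treatment of KB-3-1 parental cells; CellTiter-Glo added, 10 min, luminescence read. Data corrected against DMSO-only plates and normalized before curve fitting.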
HT1080-NT tox: kills 2HG-producing HT-1080-NT fibrosarcoma cells; HT-1080-NT fibrosarcoma viability, CellTiter-Glo ATP luminescence, 48 h; Potency, µM (top dose mostly 46.1 µM), inactives show top-dose activity, negative = less viability, hits mostly cytotoxic; hit rate 1.6% among 360,000;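 also: NT is the 2HG producing partner of a matched IDH1 knockdown line; 0% = DMSO-treated cells and -100% = media-only wells without cells; nearly all actives have a fitted effect of over 55% in size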
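750 cells/well, RPMI + 5% FBS; 2 h settle, compound pin-transfer, 48 h at 37 degrees C. CellTiter-Glo 10 min RT, luminescence. Normalized to DMSO and media-only wells.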
DT40 TDP1 no CPT: qHTS for Inhibitors of human tyrosyl-DNA phosphodiesterase 1 (TDP1): qHTS in cells in absence of CPT | DT40 Tdp1-/- hTDP1 cells, no CPT, ATP luminescence, 48 h | Potency, µM (doses to about 46.2 µM), inactives show at the top dose activity change, negative = growth inhibition, usual class: inhibitors | hit rate 15% among 420,000; also: nearly all actives have a fitted effect of over 55% in size
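Chicken DT40 Tdp1-/- cells complemented with human TDP1, screened without camptothecin (DMSO vehicle only), 400 cells/well. Compounds pin-transferred, cells incubated at 37 °C for at least 48 hr. Growth read as ATP-dependent luminescence (CellTiter-Glo, 30 min at RT).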
HT1080 IDH1KD tx: kills HT-1080 cells with IDH1 knockdown; Potency, µM (series often up to 46.1 µM), for the others: at the top dose activity, negative = toxicity, usual class: cytotoxic; HT-1080 IDH1 knockdown viability, ATP luminescence, 48 h; hit rate 2% among 360,000; AID 686971;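 also: 0% = DMSO wells and -100% = cell-free medium wells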
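Assay cells: HT-1080 with IDH1 knockdown, 750 per well, RPMI/5% FBS. Exposure: 48 h at 37 °C following 2 h pre-incubation. Read: CellTiter-Glo luminescence; fitted concentration-response, curve class assigned.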
DT40 TDP1 CPT: DT40-hTDP1 cell growth loss with CPT. chicken DT40 Tdp1-/-;hTDP1 cells + 20 nM CPT, ATP luminescence, 48 h. Potency, µM (doses to about 46.2 µM), without a hit: at the top dose activity change, negative = growth inhibition, usual class: inhibitors. hit rate 12% among 420,000. AID 686979; also: nearly all actives have a fitted effect of over 55% in size
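Chicken DT40 Tdp1-/- cells stably complemented with human TDP1 were seeded at 400 cells/well in medium containing 20 nM camptothecin, exposed to pin-transferred compounds, and grown at 37 °C for at least 48 hr. Viability was read as ATP luminescence.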
KB-V1 cytotox: KB-V1 MDR subline cytotoxicity. hit rate 3.4% among 400,000. Potency, µM (titrated, usually from 46.1 µM), most hits filed as cytotoxic. KB-V1 MDR cells viability, CellTiter-Glo, 72 h; also: nearly all actives have a fitted effect of over 60% in size
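Drug-selected KB-V1 cells, grown in DMEM lacking phenol red with 10% FBS, receive compound titrations; after three days at 37 degrees C, surviving cell ATP is quantified by CellTiter-Glo luminescence and responses normalized and curve-fitted.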
An asterisk follows results filed as active; i = inactive; u = inconclusive; x = not tested or not shown. An excerpt weighted towards active compounds, which were near 19% of everything screened. Calls follow the shape of the dose curve; as a rule, active = well fitted curve in the direction sought with a large enough effect; inconclusive = small, poorly fitted or top-dose-only effect, or another doubt; inactive = no such curve, though single readings can be large; an effect the other way counts as inactive or inconclusive. Unless noted, % is scaled to controls: 0 for no effect and ±100 for the full control effect; potency is read from the fitted curve at half-maximal effect.

SMILES | KB-3-1 cytotox | HT1080-NT tox | DT40 TDP1 no CPT | HT1080 IDH1KD tx | DT40 TDP1 CPT | KB-V1 cytotox
CCOC(=O)N1CCN(C(=O)CSc2nnc(-c3cccc(OC)c3)o2)CC1 | i | 5.7% | 23.1µM* | 6.6% | 16.4µM* | i
CCOC(=O)N1CCN(C(=O)c2ccc(Cn3c(=S)[nH]c4cc(C(=O)OC)ccc4c3=O)cc2)CC1 | i | 4.9% | 8.2µM* | -2.7% | u | i
CC1CC(C)(C)CC2(C1)NC(=O)N(CC(=O)N(C)Cc1nc3ccccc3c(=O)[nH]1)C2=O (stereo unspecified) | i | -7.0% | -24.6% | -6.3% | -25.4% | u
CS(=O)(=O)N1CCc2cc(S(=O)(=O)Nc3ccc4c(c3)OCCO4)ccc21 | u | u | 8.2µM* | -22.4% | 11.6µM* | 20.6µM*
COC(=O)COc1ccc(Oc2nc(NC(C)(C)C)nc(N3CCOCC3)n2)nn1 | i | x | -5.4% | x | -23.4% | i
Cc1cc(C(C)(C)C)ccc1OCCCCN1CCCC1 | i | -10.2% | u | -6.4% | u | i
CCN(CC)S(=O)(=O)c1cc(C)ccc1NC(=S)Nc1cccnc1 | i | -11.7% | u | -17.8% | u | i
CC(=O)Nc1ccc(NC(=O)CSCc2ccccc2Cl)cc1 | i | -0.6% | -24.7% | 2.2% | 2.5% | i
CCN(CC)C(=O)CC(c1ccc(OC)cc1)c1c(O)cc(OC)cc1OC (stereo unspecified) | i | 9.6% | u | 6.4% | u | i
N/C(=N/OC(=O)c1ccc(Cl)cc1)c1ncc([N+](=O)[O-])s1 | i | 22.1% | 20.6µM* | 7.9% | 16.4µM* | i
COc1cc2c(cc1OC)C(C)N(C(=O)CCNC(=O)c1ccccc1)CC2 (stereo unspecified) | i | -2.4% | 27.7% | 11.3% | -0.7% | i
COc1ccc(C2=NOC(C(=O)N3CCN(C(=O)c4ccco4)CC3)C2)cc1OC (stereo unspecified) | i | -1.3% | 23.0% | -2.5% | -13.4% | i
CC12CCC(C(S(=O)(=O)Nc3ccccc3)C1=O)C2(C)C (stereo unspecified) | i | 2.6% | -14.4% | 2.8% | -8.2% | i
O=C(c1ccccc1)c1ccccc1N1C(=O)C=CC1=O | i | 16.4µM* | 1.64µM* | u | 0.731µM* | i
CCN(CC(O)Cn1c2ccccc2c2ccccc21)S(=O)(=O)c1ccc(F)cc1 (stereo unspecified) | u | u | u | u | u | 11.6µM*
CC1(C(=O)Nc2cccc(OC(F)(F)F)c2)Cc2c(-c3cccc(C(N)=O)c3)ccnc2O1 (stereo unspecified) | i | u | 20.6µM* | u | u | i
COC(=O)c1ccc(NC(=O)CN2CCN(S(=O)(=O)c3cc(Cl)ccc3OC)CC2)cc1 | i | -12.9% | 16.4µM* | -12.4% | u | i
Nc1ncnc(N)c1N=Nc1ccccc1 | u | u | 3.26µM* | 11.6µM* | 23.1µM* | i
CCOc1cc2[nH]c(=S)n(Cc3ccc(C(=O)NCCCOC)cc3)c(=O)c2cc1OCC | i | -0.9% | 0.4% | 3.7% | -23.3% | i
